Source: PubChem BioAssay AID588382 (National Center for Advancing Translational Sciences (NCATS), 2011)
Among all 1,300 compounds or so, about 150 (12%) were called active. Not shown: some 30% with an inconclusive outcome. Only a selection was taken, and actives are over-represented in it overall. Unmarked numbers belong to inactive results. Calls come from the whole dose curve; as a rule, active = well fitted cell-killing curve with a large enough effect; inconclusive = small, poorly fitted or top-dose-only effect, or effect the other way; inactive = flat fitted curve, though single readings scatter.

Experiment: qHTS of small molecules that selectively kill Giardia lamblia: Hit Validation in HepG2 cytotox;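 note: compound exposure lasted overnight at 37 deg C; nearly all actives have a fitted effect of over 55% in size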;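 for activity change, negative = cytotoxicity: viability measured as cellular ATP by ATPLite luminescence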
Details: cell viability; Potency: HepG2 cytotoxicity; series mostly up to 38.3 µM; activity change, negative = cytotoxicity: at the top concentration
How it was run: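 Counterscreen cytotoxicity: ATPLite luminescence (15 min, room temperature) measured in HepG2 cells exposed overnight at 37 deg C to pin-transferred compound (23 nL) after overnight pre-incubation.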
% is set by controls: 0 for no effect and ±100 for the full control effect; potency is the fitted concentration of half-maximal effect.

With `c1csc(-c2ccc(N3CCOCC3)nn2)c1` the Potency was 6.56 µM (active).
In the case of `Cc1ccc(-c2csc(NC(=O)c3ccc([N+](=O)[O-])o3)n2)cc1`, the Potency is reported as 11.7 µM (active).
For `O=C(Nc1nc(-c2cccs2)cs1)c1ccc([N+](=O)[O-])o1`, the Potency was 1.85 µM (active).
With `Cc1nnc(N/N=C/c2cccs2)[nH]c1=O` the Potency was 2.07 µM (active).
For `O=C(NCc1ccccn1)C1CCCN(S(=O)(=O)c2cc(Cl)ccc2Cl)C1` (configuration not stated), the Potency was 3.69 µM (active).
With `CCc1cccc(NC(=O)CCCSc2nc3ccccc3[nH]2)c1` the Potency was 16.5 µM (active).
For `COc1ccc(/C=N/Nc2cc(C)nc3c(C)cccc23)cc1`, the Potency was 13.1 µM (active).
For `COc1ccc2nc(C)cc(N/N=C/c3ccc(F)cc3)c2c1`, the Potency was 2.33 µM (active).
In the case of `Cc1ccc(CSc2nc3ccncc3[nH]2)cc1`, the Potency is reported as 0.369 µM (active).
With `O=C(c1ccc(CSc2nc3ccncc3[nH]2)cc1)N1CCCCCC1` the Potency was 0.927 µM (active).
For `COc1cccc(CSc2nc3ccncc3[nH]2)c1`, the Potency was 4.65 µM (active).
In the case of `Clc1ccc(CSc2nc3ccncc3[nH]2)cc1`, the Potency is reported as 1.17 µM (active).

Going from `O=[N+]([O-])c1ccc(O/N=[N+](\[O-])N2CCCCC2)c([N+](=O)[O-])c1` to `O=C(COc1cccnc1[N+](=O)[O-])Nc1cc(S(=O)(=O)N2CCCCC2)ccc1Cl`, the “activity change, negative = cytotoxicity” value rises from -3.12% to 22%.

Compared with `CC1CCCCC1NC(=O)COc1cccnc1[N+](=O)[O-]` (configuration not stated), `O=C(COc1cccnc1[N+](=O)[O-])NCCc1ccc(Cl)cc1Cl` is lower in “activity change, negative = cytotoxicity” value: 1.19% for the first, -9.72% for the second.

Going from `O=C1OC(CN(Cc2ccccc2)Cc2ccccc2)CN1N=Cc1ccc([N+](=O)[O-])o1` (configuration not stated) to `O=C(Nc1nc2ccccc2s1)c1ccc([N+](=O)[O-])o1`, the “activity change, negative = cytotoxicity” value rises from 5.24% to 15.5%.

Compared with `CCCCC(=O)Nc1ncc([N+](=O)[O-])s1`, `Cc1cc(C)c2nc(NC(=O)c3ccc([N+](=O)[O-])o3)sc2c1` is higher in “activity change, negative = cytotoxicity” value: 5.49% for the first, 16.6% for the second.

First: COc1ccc(C(=O)c2c(C)oc3cc([N+](=O)[O-])c(O)c([N+](=O)[O-])c23)cc1
Second: COc1ccc(NS(=O)(=O)c2ccc(C)cc2)c([N+](=O)[O-])c1
The “activity change, negative = cytotoxicity” value of the first is lower: -8.87% for the first, 13.3% for the second.

First: O=C(Nc1nc2c(F)cccc2s1)c1ccc([N+](=O)[O-])o1
Second: Cc1cc(C)c2sc(NC(=O)c3ccc([N+](=O)[O-])o3)nc2c1
The “activity change, negative = cytotoxicity” value of the first is higher: -2.51% for the first, -15% for the second.

Compared with `COc1ccccc1C1C([N+](=O)[O-])=CC([N+](=O)[O-])=CN1C` (configuration not stated), `COc1ccccc1Nc1cc(C)nc2c(C)ccc([N+](=O)[O-])c12` is lower in “activity change, negative = cytotoxicity” value: 15.2% for the first, 4.71% for the second.

Going from `Cc1cnc([N+](=O)[O-])n1CCOC(=O)NC(=O)c1ccccc1Cl` to `Cc1ncc([N+](=O)[O-])n1CCOC(=O)Nc1ccc(Cl)c(Cl)c1`, the “activity change, negative = cytotoxicity” value falls from 18% to 8.58%.

Going from `CC(=O)NC(Cc1ccc(F)cc1)C(=O)NC1CCN(c2ncccc2[N+](=O)[O-])CC1` (configuration not stated) to `O=C(O)C1CCN(c2ccccc2[N+](=O)[O-])CC1`, the “activity change, negative = cytotoxicity” value rises from 8.79% to 11.1%.

Going from `Cn1c([N+](=O)[O-])cnc1N1CCN(c2nncs2)C1=O` to `Cc1nnc(SCc2ccc([N+](=O)[O-])cc2)[nH]c1=O`, the “activity change, negative = cytotoxicity” value rises from -11.6% to 13.3%.

Compared with `COc1cc(/C=C2\SC(=O)N(c3ccc(Cl)cc3)C2=O)cc([N+](=O)[O-])c1O`, `CN1C(=O)/C(=C/c2cccc(Cl)c2)Sc2ccc(C(=O)N3CCCC3)cc21` is lower in “activity change, negative = cytotoxicity” value: 10.2% for the first, -2.18% for the second.

Going from `COc1cc2c(cc1OC)CN(C(=O)c1ccc([N+](=O)[O-])o1)CC2` to `CCOC(=O)C1=C(C)NC(=O)NC1c1ccc([N+](=O)[O-])o1` (configuration not stated), the “activity change, negative = cytotoxicity” value rises from -5.91% to 8.82%.

Going from `O=C(NC1CCS(=O)(=O)C1)c1ccc(N2CCCCC2)c([N+](=O)[O-])c1` (configuration not stated) to `COc1ccc(C(=O)C(C)OC(=O)CNC(=O)C2CCCCC2)cc1` (configuration not stated), the “activity change, negative = cytotoxicity” value rises from 20.8% to 22.2%.

First: S=C(NCCc1ccccc1)N/N=C/c1cccs1
Second: Cc1cc(C)nc(N/N=C/c2ccc(Cl)cc2)n1
The “activity change, negative = cytotoxicity” value of the first is lower: -10.3% for the first, 5.19% for the second.

First: Cc1ccc(S(=O)(=O)N2[C@@H](c3ccc(Cl)cc3)C(C(=O)O)=C[C@H]2CC2CCCC2)cc1
Second: Cc1ccc(S(=O)(=O)N2[C@@H](c3cccc(Cl)c3)C(C(=O)O)=CC[C@H]2c2cccc(Cl)c2)cc1
The “activity change, negative = cytotoxicity” value of the first is lower: 1.22% for the first, 6.73% for the second.

Compared with `COc1ccc(C(=O)c2c3ccc(C(F)(F)F)cc3[n+]([O-])n2CCCN)cc1`, `CCc1cccc(N=c2c([N+](=O)[O-])nn(-c3ccc(Cl)cc3)n2O)c1` is higher in “activity change, negative = cytotoxicity” value: 17.3% for the first, 18.4% for the second.

Compared with `Cc1ccc2nc(NC(=O)C3CCCN(S(=O)(=O)c4cnc[nH]4)C3)sc2c1` (configuration not stated), `CC1(C)CC2CC(C)(CN2S(=O)(=O)c2cccc(C(=O)O)c2)C1` (configuration not stated) is lower in “activity change, negative = cytotoxicity” value: 13% for the first, -6.79% for the second.

Going from `CCCSc1ccc2nc(NC(=O)OC)[nH]c2c1` to `CN(C)c1ccc2nsnc2c1[N+](=O)[O-]`, the “activity change, negative = cytotoxicity” value rises from 4.95% to 22%.

Going from `O=[N+]([O-])c1ccc(Oc2cccc(Br)c2)c2ccncc12` to `Cc1c(Br)c([N+](=O)[O-])nn1C(C)C(=O)Nc1ccc2c(c1)OCO2` (configuration not stated), the “activity change, negative = cytotoxicity” value falls from 9.74% to -1.69%.

First: O=C1C2C3C=CC(C3)C2C(=O)N1Nc1ccc([N+](=O)[O-])cc1[N+](=O)[O-] (configuration not stated)
Second: Nc1ncnc2c1ncn2C1O[C@H](CO)[C@@H](O)[C@@H]1O (some centres not stated)
The “activity change, negative = cytotoxicity” value of the first is lower: -9.27% for the first, 12.7% for the second.
